Assay results taken from PubChem BioAssay AID493240 (Broad Institute, 2011).
The campaign covered roughly 1,300 compounds. About 270 (21%) were called active. The rule behind the calls is not given here. These entries were drawn from the full list. Measured potencies and affinities stand elsewhere.

Test: cytotoxicity in parental SK-MEL-5 melanoma cells – cell-based, CellTiter-Glo, cherry-picked, set 3, orthogonal assay for MITF inhibitor project, dose response (AID 493240)
Conditions: SK-MEL-5 viability, ATP luminescence (CellTiter-Glo), 24 h; series mostly up to 35 µM

Row | SMILES | outcome
1 | COc1cccc(/C=C/C(=O)c2ccc3c(c2)OCCO3)c1OC | inactive
2 | O=C(/C=C/c1ccc2c(c1)OCCO2)c1ccccc1 | inactive
3 | O=C(Nc1nc2ccsc2c(=O)s1)C1CCC1 | inactive
4 | O=C(Nc1ccccc1Cl)c1cc(=O)c2ccccc2o1 | inactive
5 | Cc1ccc(-c2noc(CN3CCCCC3)n2)cc1 | inactive
6 | Cc1cc(C)c2c(N)c(C(=O)N/N=C/c3cccnc3)sc2n1 | inactive
7 | Cc1nc2ccc(NC(=O)c3ccco3)cc2nc1C | inactive
8 | COc1cccc(/C=N/NC(=O)c2cccs2)c1 | inactive
9 | CC1Cc2cc(-c3csc(N)n3)ccc2O1 (stereo not given) | inactive
10 | CCCCOc1ccc(-c2ncc([N+](=O)[O-])cn2)cc1 | inactive
11 | COC(=O)CSC1=C(C#N)C(=O)NC(c2ccccc2)S1 (stereo not given) | inactive
12 | COc1nc(NC2CCCCC2)nc(NC(C)(C)C)n1 | inactive
13 | Cc1ccc2nc(Cc3ccc(N)cc3)oc2c1 | inactive
14 | Cc1nc(NC(=O)/C=C/c2ccccc2)n[nH]1 | inactive
15 | CCCc1ccc(-c2ccc(/C=C/C(=O)O)cc2)nc1 | inactive
16 | [2H]C(CCOS(N)(=O)=O)c1ccc(C(C)(C)C)cc1 (stereo not given) | inactive
17 | CC(=O)N(C1CC(C)C(C#N)(C#N)C1(C#N)C#N)N(C)C (stereo not given) | inactive
18 | Cc1cccnc1NC(=O)NC(=O)c1ccc(C(C)(C)C)s1 | inactive
19 | O=C(CC(=O)c1ccccc1)Nc1ccccn1 | inactive
20 | COc1ccc(NC(=O)c2cc3ccccc3oc2=O)c(OC)c1 | inactive
21 | NNC(=O)Cn1c(SCc2ccccc2)nc2ccccc21 | inactive
22 | CCCCOc1ccc(-c2nnn(C(C)(C)C(=O)OC)n2)cc1 | inactive
23 | CCSc1nnc(NC(=O)C2CCCCC2)s1 | inactive

Row | SMILES | outcome
24 | COCc1cc(C)nc2sc(C(=O)Nc3ccc(OC)cc3)c(N)c12 | inactive
25 | CCN(CC)c1ccc(/C=N/NC(=O)c2cccc(S(=O)(=O)N3CCOCC3)c2)c(O)c1 | inactive
26 | O=C(N/N=C\c1ccc([N+](=O)[O-])o1)C1COc2ccccc2O1 (stereo not given) | inactive
27 | Clc1ccc(-c2noc(CN3CCOCC3)n2)cc1 | inactive
28 | COc1ccc(-c2nc3n(c2C)Cc2ccccc2-3)cc1 | inactive
29 | COc1ccc(-c2cc(-c3ccccc3)c(C#N)c(S(C)=O)n2)cc1 (stereo not given) | inactive
30 | CC(C)(C)c1ccc(C(=O)Nc2sc3c(c2C(=O)O)CCC3)cc1 | inactive
31 | Cc1ccc(-n2ncc3c(SCC(N)=O)ncnc32)cc1C | inactive
32 | CC(/C=C1\SC(=O)N(CCCC(=O)O)C1=O)=C\c1ccccc1 | inactive
33 | Cc1cc(C)n(CCC(=O)N/N=C/c2c(O)ccc3ccccc23)n1 | inactive
34 | COc1ccc2nc(N3CCN(C(=O)c4ccc([N+](=O)[O-])o4)CC3)sc2c1 | inactive
35 | Cc1cccc(NC(=O)CNC(=O)Cn2ncc(Cl)c(Cl)c2=O)c1C | inactive
36 | C/C(=N\Nc1nccnc1Cl)c1ccc(O)c(C)c1 | inactive
37 | O=C(c1ccc([N+](=O)[O-])s1)N1CCCc2ccccc21 | inactive
38 | CCOC(=O)c1c(C)[nH]c(C)c1C(=O)COC(=O)c1ccc([N+](=O)[O-])s1 | inactive
39 | CCOC(=O)C(=Cc1ccc(-n2ccnc2)cc1)C(=O)OCC | inactive
40 | NC(=O)C1CCN(C2=C(NS(=O)(=O)c3ccc(Br)cc3)C(=O)c3ccccc3C2=O)CC1 | inactive
41 | Cc1ccc(C(CNS(=O)(=O)c2ccc(Br)cc2)N2CCN(C)CC2)cc1 (stereo not given) | inactive
42 | Cc1cc(N2CCOCC2)ccc1/C=C\[N+](=O)[O-] | inactive
43 | COc1cc2c(c(OC)c1OC)-c1ccc(N(C)CC(OC)OC)c(=O)cc1[C@@H](NC(C)=O)CC2 | inactive
44 | Nc1ccc2c(c1)OC1(CCCC1)O2 | inactive
45 | COc1cc(OC)cc(C(=O)N[C@H](C(=O)Nc2nc3ccccc3[nH]2)C(C)C)c1 | inactive
46 | CN(C)C1CCN(Cc2cc(COCc3ccccc3)c3cccnc3c2O)C1 (stereo not given) | inactive

Row | SMILES | outcome
47 | Oc1c(CN2CCCC2)cc(COCc2ccccc2)c2cccnc12 | inactive
48 | COc1cccc(NC(=O)c2cc3c(=O)n4ccccc4nc3n(CC(C)C)c2=N)c1 | inactive
49 | Cc1ccc(NC(=O)c2cc3cccc([N+](=O)[O-])c3[nH]2)cc1 | inactive
50 | CCN=c1scc(-c2ccco2)n1/N=C/c1ccc(O)cc1 | inactive
51 | CC(C)CC(=O)/C=C/n1c(=S)oc2ccccc21 | inactive
52 | CCC(=O)Nc1cc2nn(-c3ccc(C)cc3)nc2cc1C | inactive
53 | Cc1cc(N2CCOCC2)n2ncc(-c3ccccc3Cl)c2n1 | inactive
54 | O=C(CCl)N(Cc1cc(=O)[nH]c2ccccc12)c1ccccc1 | inactive
55 | CCNc1nc(N)c(C(=O)c2ccc(Cl)s2)s1 | inactive
56 | CN(C)c1ccc(CNc2ccccn2)cc1 | inactive
57 | CN(C)c1ccc(NC(=S)c2ccccn2)cc1 | inactive
58 | O=C1c2ccccc2C(=O)c2c1ncn2-c1ccccc1 | inactive
59 | Cc1c(/C=C/C(=O)c2ccc(Cl)s2)cnn1C | inactive
60 | CC1CN(N=Cc2ccc([N+](=O)[O-])o2)C(=N)O1 (stereo not given) | inactive
61 | C#Cc1cccc(NC(=O)CSc2nnc(-c3ccc(C(F)(F)F)cn3)o2)c1 | inactive
62 | Cc1nc(NCCOc2ccccc2)sc1C(=O)Nc1ccccc1 | inactive
63 | COc1ccc(NC(=O)c2cc(-c3ccccc3Cl)on2)cc1 | inactive
64 | CCOC(=O)c1sc(-c2ccccc2)cc1N | inactive
65 | CCOC(=O)c1cnc2c(ccc3ccccc32)c1N | inactive
66 | Cc1cc(/C(N)=N/OC(=O)Nc2ccc(Cl)cc2)no1 | inactive
67 | COc1ccc(NCc2nc3ccccc3n2C)cc1 | inactive
68 | CC(=O)c1cccc(Nc2nc(-c3cccnc3)cs2)c1 | inactive
69 | CC(C)N1C/C(=C/c2cccnc2)C(=O)/C(=C/c2cccnc2)C1 | inactive

Row | SMILES | outcome
70 | CN1C/C(=C/c2cccnc2)C(=O)/C(=C/c2cccnc2)C1 | inactive
71 | C=CCn1c(C)cc(C(=O)Cn2ncc(Cl)c(Cl)c2=O)c1C | inactive
72 | O=C(NC1=NCCS1)C1COc2ccccc2O1 (stereo not given) | inactive
73 | COc1cc2ccccc2cc1C(=O)Nc1ccc(N2CCN(C)CC2)cc1 | inactive
74 | Cc1c(C(=O)N(CCO)Cc2ccccc2)oc2c(F)cccc12 | inactive
75 | COc1c(C)cccc1C(=O)Nc1ccc(N2CCN(S(C)(=O)=O)CC2)cc1 | inactive
76 | CCC1CCCCN1CCCNC(=O)c1cn(CC)c2ccc(S(=O)(=O)N(C)C3CCCCC3)cc2c1=O (stereo not given) | inactive
77 | Cc1ccc(-c2nc(-c3ccncc3)no2)cc1C | inactive
78 | CCOc1ccc(NC(=O)c2ccc3snnc3c2)cc1 | inactive
79 | Nc1ccccc1SC1CC(=O)N(c2ccc3c(c2)OCCO3)C1=O (stereo not given) | inactive
80 | O=C(O)c1ccc(C(=O)Nc2ccc(F)cc2)cc1 | inactive
81 | O=C(Nc1ccc([N+](=O)[O-])cc1)c1ccccc1 | inactive
82 | COc1ccc2c(C)nc(Nc3nc(-c4ccccc4)cc(=O)[nH]3)nc2c1 | inactive
83 | O=C(Cn1cc(/C=C\[N+](=O)[O-])c2ccccc21)Nc1ccccc1 | inactive
84 | Oc1cc(NCc2cccnc2)ccc1-c1nc2ccccc2o1 | inactive
85 | NCCN1C(=O)S/C(=C\c2ccc3c(c2)OCO3)C1=O | inactive
86 | O=C(COC(=O)C1=COCCO1)Nc1c(F)cccc1F | inactive
87 | N=c1n(CC(=O)c2ccc([N+](=O)[O-])cc2)c2ccccc2n1Cc1ccccc1Cl | inactive
88 | N=c1n(CC(=O)c2ccc([N+](=O)[O-])cc2)c2ccccc2n1Cc1ccccc1 | inactive
89 | Cc1ccccc1Cn1c(=N)n(CC(=O)c2ccc([N+](=O)[O-])cc2)c2ccccc21 | inactive
90 | O=C(C[n+]1cccc2ccccc21)c1ccc([N+](=O)[O-])cc1 | inactive
91 | CC(NC(=O)C12CC3CC(CC(C3)C1)C2)C(=O)NN=Cc1ccc([N+](=O)[O-])o1 (stereo not given) | inactive
92 | Cc1ccc(-n2nnnc2Sc2nc([N+](=O)[O-])nn2C)c(C)c1 | inactive

Row | SMILES | outcome
93 | O=C(O)c1cccc(COc2ccccc2Cl)c1 | inactive
94 | COc1ccc(O)c(/C=N/NC(=O)c2ccc(CSc3nc(C)cc(C)n3)cc2)c1 | inactive
95 | O=C(COc1ccc2c(c1)CCC2)N1CCc2ccccc21 | inactive
96 | O=S(=O)(c1ccc(F)cc1)c1snnc1-c1ccccc1 | inactive
97 | COC(=O)c1ccc(Nc2cc(C)nc3ccc(C)cc23)cc1 | inactive
98 | CCOc1ccc2nc(C)cc(Nc3cccc([N+](=O)[O-])c3)c2c1 | inactive
99 | COc1ccc(NC(=O)CCC(=O)N/N=C/c2ccc([N+](=O)[O-])s2)cc1 | inactive
100 | COc1ccc(NC(C)C(=O)N/N=C/c2ccc([N+](=O)[O-])s2)cc1 (stereo not given) | inactive
101 | O=[N+]([O-])c1c(NCCCO)cc(Sc2ccc(Cl)cc2)c2nonc12 | inactive
102 | O=C(NCc1ccccc1)C(=O)Nc1cccc(C(=O)O)c1 | inactive
103 | CC(=O)NC1=C(N(C)C2CCS(=O)(=O)C2)C(=O)c2ccccc2C1=O (stereo not given) | inactive
104 | O=C(c1cc2ccccc2oc1=O)N(Cc1ccccc1)C1CCS(=O)(=O)C1 (stereo not given) | inactive
105 | O=C(NC1CCCCC1)C(c1cccnc1)N(C(=O)CCl)c1cccc(Cl)c1 (stereo not given) | inactive
106 | O=C(NC1CCCCC1)C(c1cccnc1)N(C(=O)CCl)c1ccc(F)cc1 (stereo not given) | inactive
107 | CCC(=O)NC(c1ccccc1OC)c1ccc2cccnc2c1O (stereo not given) | inactive
108 | Cc1ccc(C(=O)c2no[n+]([O-])c2C(=O)c2ccc(C)cc2)cc1 | inactive
109 | Cc1ccc(NC(=O)C2CCN(S(=O)(=O)c3c(C)noc3/C=C/c3ccco3)CC2)nc1 | inactive
110 | Cc1[nH]nc(Nc2ccc(Br)cc2)c1[N+](=O)[O-] | inactive
111 | CC(C)(C)c1ccc(-c2noc(CCC(=O)NCC3CCCO3)n2)cc1 (stereo not given) | inactive
112 | O=C(CCCCC(=O)NN=Cc1ccccc1O)NN=Cc1ccccc1O | inactive
113 | Cn1cccc1-c1cc(C(=O)N/N=C/c2cc(Br)ccc2O)[nH]n1 | inactive
114 | O=C(N/N=C/c1cc(Br)ccc1O)c1ccncc1 | inactive
115 | Oc1ccccc1/C=N/Nc1cccc2cccnc12 | inactive
